Where a name gives a salt, the structure may show the parent alone.
tested on: PBMC-derived induced microglia-like cells (piMGLC); test: synaptosome phagocytic index relative to DMSO control (fraction of DMSO); higher = more phagocytosis; conditions: concentration: 10 uM (2 uM for compounds listed in Table S2); pretreatment time: 24 h; assay time: 3 h

| Structure (SMILES) | synaptosome phagocytic index |
| --- | --- |
| N=C(N)NC(=O)Cc1c(Cl)cccc1Cl [Guanfacine_(hydrochloride)] | 1.13 |
| Cc1ccc(NC(=O)c2ccc(CN3CCN(C)CC3)cc2)cc1Nc1nccc(-c2cccnc2)n1 [Imatinib_(Mesylate)] | 0.52 |
| C[C@@H]1O[C@@H]1P(=O)(O)O [Fosfomycin_(calcium)] | 0.946 |
| C[C@@H](NC(=O)c1ccc(F)cc1)c1ccc2c(c1)CCN2C(=O)C1CCOCC1 | 0.908 |
| CCN1CCN(C(=O)N[C@@H](C(=O)N[C@@H]2C(=O)N3[C@@H]2SC(C)(C)[C@@H]3C(=O)O)c2ccccc2)C(=O)C1=O [Piperacillin_(sodium)] | 1.13 |
| CC(=O)Nc1cccc(-n2c(=O)n(C3CC3)c(=O)c3c(Nc4ccc(I)cc4F)n(C)c(=O)c(C)c32)c1 [Trametinib] | 0.637 |
| CCOCc1cc(OC)c(-c2ccc(C[C@H](NC(=O)c3c(F)cccc3F)C(=O)O)cc2)c(OC)c1 [Firategrast] | 0.931 |
| CCN(CC)CC#CCOC(=O)C(O)(c1ccccc1)C1CCCCC1 (configuration not stated) [Oxybutynin] | 0.889 |
| Nc1nc(=O)n([C@@H]2CS[C@H](CO)O2)cc1F [Emtricitabine] | 0.777 |
| CCc1c2c(nc3ccc(OC(=O)N4CCC(N5CCCCC5)CC4)cc13)-c1cc3c(c(=O)n1C2)COC(=O)[C@]3(O)CC [Irinotecan_(hydrochloride_trihydrate)] | 0.682 |
| Nc1cccc2c1C(=O)N(C1CCC(=O)NC1=O)C2=O (configuration not stated) [Pomalidomide] | 0.545 |
| COc1ccc(OCCN2CCN(C(=O)c3cc4ccccc4[nH]3)CC2)cc1 | 1.22 |
| Fc1ccc(-c2c3cccc(C(F)(F)F)c3nn2Cc2ccc(F)cc2Cl)cc1 | 0.581 |
| N#Cc1ccc(Cn2ccc(NC(=O)Cc3ccc(C4(C(F)(F)F)CC4)cc3)n2)nc1 | 1.06 |
| CC(C)[C@H]1C(=O)N[C@@H](CCCNC(=N)N)C(=O)NCC(=O)N[C@@H](CC(=O)O)C(=O)N[C@H](Cc2ccccc2)C(=O)N1C [Cilengitide] | 1.09 |
| NNC(=O)c1ccncc1 [Isoniazid] | 1.01 |
| COc1cc2ncnc(Nc3ccc(F)c(Cl)c3)c2cc1OCCCN1CCOCC1 [Gefitinib] | 1.24 |
| NCCCS(=O)(=O)O [Tramiprosate] | 1.14 |
| COc1cc2nc(N(C)CCCNC(=O)C3CCCO3)nc(N)c2cc1OC (configuration not stated) [Alfuzosin] | 0.938 |

| Structure (SMILES) | synaptosome phagocytic index |
| --- | --- |
| COc1nccc(-c2c(-c3ccc(F)cc3)ncn2C2CCC(O)CC2)n1 (configuration not stated) | 0.995 |
| CCNc1nc(Nc2cc(F)c(C(=O)N3CCOCC3)cc2OC)ncc1C(F)(F)F [GNE-7915_(tosylate)] | 0.359 |
| CN(C)C(=O)c1cc2cnc(Nc3ccc(N4CCNCC4)cn3)nc2n1C1CCCC1 [Ribociclib_succinate] | 0.592 |
| O=C(O)c1cc(/N=N/c2ccc(S(=O)(=O)Nc3ccccn3)cc2)ccc1O [Sulfasalazine] | 0.883 |
| OC(CCN1CCCCC1)(c1ccccc1)C1CCCCC1 (configuration not stated) [Trihexyphenidyl_(hydrochloride)] | 1.24 |
| CCCCN1C[C@H](O)[C@@H](O)[C@H](O)[C@H]1CO [Miglustat_(hydrochloride)] | 1.04 |
| CC(C)C[C@H](NC(=O)[C@H](CCCCN)NC(=O)[C@H](CO)NC(=O)[C@@H](N)CC(C)C)C(N)=O [LSKL,_Inhibitor_of_Thrombospondin_(TSP-1)_(TFA)] | 1.05 |
| CC(C)OC(=O)NC1CCN(Cc2cc(Cl)c3cccnc3c2O)CC1 | 0.609 |
| NC(=O)c1cccc(-c2cccc(OC(=O)NC3CCCCC3)c2)c1 | 0.86 |
| COc1ccc(C[C@@H]2c3cc(OC)c(OC)cc3CC[N@+]2(C)CCC(=O)OCCCCCOC(=O)CC[N@@+]2(C)CCc3cc(OC)c(OC)cc3[C@H]2Cc2ccc(OC)c(OC)c2)cc1OC [Cisatracurium_(besylate)] | 0.726 |
| C[N+](C)(C)CCO.[Cl-] [Choline_(chloride)] | 0.799 |
| O=C(O)Cc1ccccc1Nc1c(Cl)cccc1Cl [Diclofenac_(Sodium)] | 0.856 |
| Cc1ccc(S(=O)(=O)/C=C/C#N)cc1 | 0.903 |
| C[C@H]1COCCN1c1nc(-c2cnc(N)cc2C(F)F)nc(N2CCOCC2)n1 | 0.366 |
| CCC(C)n1ncn(-c2ccc(N3CCN(c4ccc(OCC5COC(Cn6cncn6)(c6ccc(Cl)cc6Cl)O5)cc4)CC3)cc2)c1=O (configuration not stated) [Itraconazole] | 0.377 |
| CCCC(CCC)C(=O)O [Valproic_acid] | 0.68 |
| NC1CCN(c2cccc(Cl)n2)CC1 | 0.648 |
| CC(=O)N[C@@H](CS)C(=O)O [Acetylcysteine] | 0.86 |

— the supplement of paper PMC12339681
